According to PubChem BioAssay (NCI):
Compounds without any hit were thinned out: in the full panel of roughly 79,000, 15% have a hit. Values without a mark were called inactive. Active and inactive are the calls of the source. Cut-off read from the data, not from the text of the source: active = growth inhibition above about 70%; inactive = the rest.

Assays:
[1] = NCI Yeast Anticancer Drug Screen. Data for the rad50 strain (AID 155);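 note: 0% = growth of vehicle-only cultures of the same strain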; conditions: S. cerevisiae rad50 strain growth inhibition, hits give high values
Procedure, shortened: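 Cells are treated with compound, grown, and their growth is then scored against vehicle-only cultures of the same repair-deficient yeast strain.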

[2] = NCI Yeast Anticancer Drug Screen. Data for the mec2-1 strain (AID 157); conditions: S. cerevisiae mec2-1 strain, hits give high values
Procedure, shortened: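 Readout is yeast growth inhibition, normalised to vehicle-treated controls, in the mec2-1 strain exposed to compound.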

[3] = NCI Yeast Anticancer Drug Screen. Data for the sgs1 mgt1 strain (AID 161);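 note: 0% = growth of cultures given vehicle only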; conditions: S. cerevisiae sgs1 mgt1 strain, hits give high values
Procedure, shortened: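 Percent growth inhibition was derived by comparing compound-exposed mutant yeast with vehicle-exposed cultures. The strain carries alterations in DNA damage repair.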

[4] = NCI Yeast Anticancer Drug Screen. Data for the cln2 rad14 strain (AID 165);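 note: 0% = growth equal to vehicle treated cultures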; conditions: S. cerevisiae cln2 rad14 strain, hits give high values
Procedure, shortened: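 Relative to vehicle controls, growth inhibition of compound-treated cln2 rad14 yeast was recorded.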

[5] = NCI Yeast Anticancer Drug Screen. Data for the bub3 strain (AID 167); conditions: S. cerevisiae bub3 mutant strain, hits give high values
Procedure, shortened: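 Part of a panel of yeast mutants defective in DNA damage repair or cell cycle regulation. Each strain is grown with compound, and inhibition is calculated relative to solvent-treated cultures.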

[6] = NCI Yeast Anticancer Drug Screen. Data for the mlh1 rad18 strain (AID 175); conditions: S. cerevisiae mlh1 rad18 strain growth inhibition, hits give high values
Procedure, shortened: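 Test agents were incubated with a yeast strain of defined genotype (DNA damage repair defect). Inhibition of growth was derived by comparison with vehicle-exposed cultures.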

[7] = at 5.0 µM (retest, dose inferred, filed as 0.5)
[8] = at 50.0 µM (retest, dose inferred, filed as 5.0)

SMILES | growth inhibition [1, 7] | growth inhibition [1, 8] | growth inhibition ([1]; at 50.0 µM) | growth inhibition [2, 7] | growth inhibition [2, 8] | growth inhibition ([2]; at 50.0 µM) | growth inhibition [3, 7] | growth inhibition [3, 8] | growth inhibition ([3]; at 50.0 µM) | growth inhibition [4, 7] | growth inhibition [4, 8] | growth inhibition ([4]; at 50.0 µM) | growth inhibition [5, 7] | growth inhibition [5, 8] | growth inhibition ([5]; at 50.0 µM) | growth inhibition [6, 7] | growth inhibition [6, 8] | growth inhibition ([6]; at 50.0 µM)
O[Si](O)(c1ccccc1)c1ccccc1 | 13% | 92% (active) | 96.2% (active) | 7% | 92% (active) | 93% (active) | 10% | 92% (active) | 95.8% (active) | 0% | 88% (active) | 90.2% (active) | -2% | 94% (active) | 95.6% (active) | 12% | 95% (active) | 95.8% (active)
O=C(O)c1cc2c(cc1CC(Cc1ccc3c(c1)CCCC3)C(=O)O)CCCC2 (configuration not stated) | 20% | 95% (active) | 86.3% (active) | 16% | 98% (active) | 73.3% (active) | 19% | 98% (active) | 70.2% (active) | 9% | 96% (active) | 74.4% (active) | 7% | 98% (active) | 76.2% (active) | 8% | 96% (active) | 82.5% (active)
Cc1cc(O)cc2c1c(=O)c1ccccc1n2C | 15% | 29% | 39% | 15% | 24% | 24.5% | 20% | 17% | 11.4% | 15% | 25% | 1.8% | 18% | 25% | 2.4% | 23% | 34% | 11.6%
CCCC/C=C\CCCCCCCCCC1=C(O)C(=O)C=C(OC)C1=O | 65% | 83% (active) | 60.9% | 64% | 89% (active) | 69.6% | 74% (active) | 91% (active) | 65.3% | 40% | 62% | 42.5% | 77% (active) | 86% (active) | 63% | 71% (active) | 87% (active) | 57.7%
CN(C)c1ncnc2c1ncn2C | 29% | 61% | 70.8% (active) | 15% | 81% (active) | 61.4% | 16% | 53% | 59.1% | -1% | 38% | 17.4% | 20% | 98% (active) | 38.7% | 26% | 72% (active) | 61.4%
O=C(O)/C=C/C(=O)c1ccc(O)cc1 | 25% | 97% (active) | 95.7% (active) | 9% | 94% (active) | 95.8% (active) | 28% | 93% (active) | 94.6% (active) | 7% | 91% (active) | 91.3% (active) | 5% | 95% (active) | 92% (active) | 32% | 98% (active) | 96% (active)
CC(C)c1cccc2sc(NC(=O)C(=O)C(C#N)c3cccc4ccccc34)nc12 (configuration not stated) | 0% | 14% | 19.2% | 3% | 15% | -9.55% | 2% | 10% | 0.25% | 3% | 8% | 13.2% | 3% | 5% | 5.05% | 3% | 9% | 12.2%
Cc1ccc(Nc2nc3c(s2)C(=O)c2ccccc2C3=O)c(C)c1 | 28% | 99% (active) | 98.7% (active) | 33% | 99% (active) | 99.5% (active) | 18% | 99% (active) | 99.2% (active) | 7% | 98% (active) | 98.9% (active) | 50% | 99% (active) | 99.5% (active) | 30% | 98% (active) | 97.8% (active)
CC(=O)N(C)c1cc(NCc2ccccc2)ccc1OCc1ccccc1 | 1% | 96% (active) | 98.1% (active) | 12% | 95% (active) | 97.8% (active) | 2% | 96% (active) | 97.7% (active) | -60% | 24% | 79.8% (active) | -7% | -65% | 95.7% (active) | -1% | 96% (active) | 98.3% (active)
CCOc1ccc2c(ccc(/C=C\c3cc(C)c4cccnc4c3O)[n+]2C)c1 | 91% (active) | 92% (active) | 87.3% (active) | 81% (active) | 91% (active) | 89.2% (active) | 87% (active) | 93% (active) | 90% (active) | 67% | 87% (active) | 86.8% (active) | 59% | 91% (active) | 82.8% (active) | 95% (active) | 93% (active) | 89% (active)
CCCCCCCCCCCCCCC(C(=O)O)S(=O)(=O)O (configuration not stated) | 0% | 85% (active) | 98.9% (active) | -1% | 58% | 99.7% (active) | -3% | 69% | 87% (active) | -2% | 70% (active) | 95.7% (active) | -4% | 66% | 99.6% (active) | 0% | 83% (active) | 99.6% (active)
c1ccc2c(c1)[nH]c1c[n+]3c(c[n+]12)[nH]c1ccccc13 | 7% | 53% | 71.6% (active) | 8% | 47% | 5.45% | 10% | 67% | 58.9% | -7% | 29% | 45.2% | -8% | 50% | 6% | 4% | 84% (active) | 80% (active)
O=[N+]([O-])c1ccc(SCc2ccccc2)c2nonc12 | 13% | 63% | 86.8% (active) | 12% | 99% (active) | 89.5% (active) | 14% | 87% (active) | 88% (active) | 13% | 77% (active) | 88.9% (active) | 11% | 97% (active) | 88.7% (active) | 22% | 81% (active) | 86% (active)
O=[N+]([O-])c1cc(F)c(Sc2cc(Br)c([N+](=O)[O-])cc2F)cc1Br | 1% | -16% | 8.85% | -1% | -8% | 9.55% | -1% | -7% | 3.05% | 1% | -21% | 43.5% | 6% | -3% | 28.9% | 0% | -4% | 19.9%
O=C(CCl)Oc1ccc(Sc2ccc(OC(=O)CCl)cc2)cc1 | 6% | 97% (active) | 98.7% (active) | 12% | 98% (active) | 98.3% (active) | 10% | 97% (active) | 98.8% (active) | 13% | 94% (active) | 96.3% (active) | 1% | 99% (active) | 99.4% (active) | 7% | 99% (active) | 97.9% (active)
Cc1ccc(C(=O)C(F)(F)F)cc1 | -162% | -138% | 4.5% | -46% | -51% | -15.9% | -63% | -68% | -10.5% | -60% | -78% | 32.1% | -74% | -89% | -24.1% | -145% | -117% | 3.3%
CCOC(=O)/C(=C/O)c1c[nH]c2ccccc12 | 0% | 94% (active) | 97.8% (active) | -4% | 95% (active) | 98.3% (active) | -4% | 95% (active) | 96.8% (active) | 1% | 96% (active) | 96% (active) | 0% | 96% (active) | 97.3% (active) | 3% | 96% (active) | 97.7% (active)
CN(C)Cc1ccccc1C(=O)C(=O)c1ccccc1CN(C)C | -9% | 48% | -3.15% | 1% | 70% (active) | 3% | -5% | 3% | -6.5% | 9% | 0% | 46.3% | 10% | 7% | 57.8% | -4% | 73% (active) | 6.45%
CCN(CC)CCOc1c(Cl)c(Cl)c(Cl)c(Cl)c1Cl | 23% | 62% | 71.7% (active) | 15% | 77% (active) | 57.5% | 20% | 88% (active) | 86.8% (active) | -1% | 80% (active) | 48.5% | 1% | 56% | 64.2% | 7% | 80% (active) | 71.8% (active)
